Shown are actives, neighbours in structure and some others; about 6.2% of the full set was active somewhere.
MARV entry inh – Marburg virus entry inhibition | 300,000 tested, 1.8% active | AID 540276 | Potency, µM (highest dose often 37.8 µM), without a hit: at the top dose activity change, negative = inhibition, most hits filed as inhibitors | Marburg virus pseudotyped entry inhibition, cell reporter; calls by dose curve; tested in HEK293 cells; note: potency is the fitted concentration of half-maximal effect
HCMV inh – human cytomegalovirus inhibition; HFF cells, HCMV-luciferase reporter, 72 h; stronger effect = lower value; activity change, negative = inhibition, % at 57.5 µM; 410,000 tested, 4.5% active; AID 1259415; in the data active = activity change below about -60%; inconclusive = no clear call, values can overlap the other calls; inactive = above about -39%
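Screen run at 2 compound doses on HFFs infected with reporter HCMV, MOI 1 PFU/cell. Luciferase activity from cell lysates at 72 h post infection gave inhibition relative to buffer-only and Salinomycin wells.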
Lassa entry inh – blocks Lassa virus binding to or entry into cells; Potency, µM (titrated, usually from 37.9 µM), for the others: top-dose activity change, negative = inhibition, most hits filed as inhibitors; 300,000 tested, 1.2% active; Lassa virus pseudotype entry inhibition, cell reporter; AID 540256; calls by dose curve; tested in HEK293 cells; note: potency is the fitted concentration of half-maximal effect; nearly all actives have a fitted effect of over 50% in size
FMDV inh – foot and mouth disease virus antiviral activity | FMDV antiviral cell-based qHTS | Potency, µM (doses to about 57.9 µM), for the others: top-dose activity change, negative = inhibition, actives largely listed as inhibitors | 410,000 tested, 1.2% active; calls by dose curve; tested in HEK293T cells; note: read-out not given here; potency is the fitted concentration of half-maximal effect; nearly all actives have a fitted effect of over 45% in size
* hit, by the source's call; [ ] = dose if it differs, or a comment. % is set by controls: 0 for no effect and ±100 for the full control effect.

Screening CCN(CC)S(=O)(=O)c1cccc(NC(=O)C(=O)c2c(-c3ccccc3)cc3ccccn23)c1 returned MARV entry inh inconclusive, HCMV inh -75*, Lassa entry inh -20% and FMDV inh -8%.
Screening COc1ccc(CCNC(=O)C2CCN(S(=O)(=O)N3CCCCC3)CC2)cc1OC returned MARV entry inh 0%, HCMV inh -10 and FMDV inh -10%.
`O=C(Nc1cccc(O)c1)c1noc2c1CCCCC2` gave MARV entry inh inconclusive, HCMV inh -61* and Lassa entry inh inconclusive.
`O=S(=O)(Nc1ccc(N2CCOCC2)cc1)c1ccc(F)cc1` gave MARV entry inh -28%[46.1 µM], HCMV inh 20, Lassa entry inh -13% and FMDV inh -4%.
For COc1cc(/C=C2/SC(=S)NC2=O)ccc1OS(=O)(=O)c1ccc(C)cc1 the results were MARV entry inh inconclusive, Lassa entry inh -16% and FMDV inh 28µM*.
Cc1ccc(-n2ncc3c(N4CCN(CCO)CC4)ncnc32)cc1Cl was read as HCMV inh 29, Lassa entry inh -2%[46.1 µM] and FMDV inh -15%.
`CCn1c(=S)sc2c(=O)n(CC(=O)NCCCc3ccccc3)c(C)nc21` gave MARV entry inh 6%[46.1 µM], HCMV inh -29, Lassa entry inh -3%[46.1 µM] and FMDV inh -11%.
`CCCC(=O)N1CCCC(c2cc(C(=O)Nc3ccccc3)no2)C1` (centres undefined) gave HCMV inh inconclusive and FMDV inh 20µM*.
For COc1[nH]c(/N=C/c2ccccc2)c(C#N)c1C#N the results were MARV entry inh inconclusive, HCMV inh 49, Lassa entry inh -5% and FMDV inh 0%.
Cc1cccc(C(C)C)c1NC(=O)COC(=O)c1cccc(S(=O)(=O)N2CCc3ccccc3C2)c1 was read as MARV entry inh 0%, HCMV inh -79*, Lassa entry inh inconclusive and FMDV inh -10%.
Screening OC[C@@H]1CN(Cc2cccs2)C[C@H](n2cnc3c(N4CCOCC4)ncnc32)O1 returned HCMV inh 20 and FMDV inh 9%.
Screening CC(=O)c1ccc(Nc2c(C)n(C)n(-c3ccccc3)c2=O)cc1 returned MARV entry inh 5%[14.2 µM], HCMV inh -5, Lassa entry inh 28% and FMDV inh -7%.
Screening O=C(CNC(=O)c1ccccc1)OCC(=O)c1ccccc1Cl returned MARV entry inh inconclusive, HCMV inh -10, Lassa entry inh 6%[46.1 µM] and FMDV inh -5%.
`O=C(O)c1cccc(NC(=O)c2ccc(N3C(=O)c4ccc(C(=O)Nc5cccc(C(=O)O)c5)cc4C3=O)cc2)c1` gave MARV entry inh -2%[46.1 µM], HCMV inh -14, Lassa entry inh -18% and FMDV inh -12%.
Cc1ccc(C(=O)/C=C/c2cn(CC(O)CN3CCOCC3)c3ccccc23)cc1 (centres undefined) was read as MARV entry inh inconclusive, HCMV inh -19, Lassa entry inh -1% and FMDV inh inconclusive.
OC(CN1CCOCC1)CN1CCOCC1 was read as MARV entry inh 0%, HCMV inh -65*, Lassa entry inh 3% and FMDV inh -4%.
`Cn1nnnc1SCC(=O)Nc1cccc([N+](=O)[O-])c1` gave MARV entry inh 8%[46.1 µM], HCMV inh -68*, Lassa entry inh 12% and FMDV inh -2%.
Cc1cc(C(=O)N/N=C/c2ccc([N+](=O)[O-])o2)c(C)o1 was read as HCMV inh -61* and FMDV inh inconclusive.
For Cc1cccc(C(=O)NC(NCc2ccco2)C(Cl)(Cl)Cl)c1 (centres undefined) the results were MARV entry inh -2%, HCMV inh -2, Lassa entry inh -3% and FMDV inh -20%.
Screening S=C(NCc1ccc(Cl)cc1)NC1CCN(Cc2ccccc2)CC1 returned MARV entry inh 6.3µM*, HCMV inh -89*, Lassa entry inh inconclusive and FMDV inh -25%.
Screening COc1ccc(N2CCN(C(=O)C3CCN(S(=O)(=O)c4ccc(F)cc4)CC3)CC2)cc1 returned MARV entry inh 3%[46.1 µM], HCMV inh -23, Lassa entry inh -25%[46.1 µM] and FMDV inh -22%.
For COc1cccc(NC(=O)C2CCN(S(C)(=O)=O)CC2)c1 the results were MARV entry inh 3%, HCMV inh 40 and Lassa entry inh 0%.
`Cc1ccc2nc(C3CCN(C(=O)NCc4ccccc4)CC3)[nH]c2c1` gave MARV entry inh 11%, HCMV inh -88*, Lassa entry inh -17%[14.3 µM] and FMDV inh 2%.
Screening Cc1ccnc2nc(C(=O)OCCOc3ccccc3)nn12 returned MARV entry inh -1%[46.1 µM], HCMV inh inconclusive, Lassa entry inh -17% and FMDV inh -22%.
Screening CCCNC(=O)c1ccc(-c2nc3ccccc3s2)s1 returned MARV entry inh 3.5µM*, HCMV inh -30, Lassa entry inh inconclusive and FMDV inh -69%.
For CCNc1ccc(C(=O)O)cc1N the results were MARV entry inh inconclusive, HCMV inh -39, Lassa entry inh -23% and FMDV inh -7%.
COC(=O)c1ccc2nc(C3CCCCC3)c(CC(C)(C)C)n2c1 was read as HCMV inh -40 and FMDV inh inconclusive.
COc1cc(-c2nnc(NC(=O)CS(=O)(=O)c3ccc(F)cc3)o2)cc(OC)c1OC was read as MARV entry inh 17%, HCMV inh 3, Lassa entry inh -1% and FMDV inh -14%.
For CCOc1ccc(-n2c(-c3ccccc3)c[n+]3c2CCCCC3)cc1 the results were HCMV inh -100* and FMDV inh inconclusive.
`S=C(NCCSCc1ccc(Cl)cc1)Nc1ccccc1` gave MARV entry inh 12%, HCMV inh -68*, Lassa entry inh inconclusive and FMDV inh 41%.
Screening C/C(=N\NC(=O)COc1ccc(C(C)(C)C)cc1)c1cc2ccccc2o1 returned MARV entry inh 10µM*, HCMV inh -38, Lassa entry inh 3.2µM* and FMDV inh -13%.
CCC1Oc2ccc(C)cc2N(CC(=O)NC2CCCCC2)C1=O (centres undefined) was read as MARV entry inh 4%[46.1 µM], HCMV inh -25, Lassa entry inh 2%[46.1 µM] and FMDV inh -2%.
For Cc1ccc(/C=N/n2c(=O)c(C(C)(C)C)nn3cnnc23)cc1 the results were MARV entry inh 26%, HCMV inh -15, Lassa entry inh 6% and FMDV inh -20%.
